The record followed here is ChEMBL document CHEMBL3988442, “University of Dundee, Small-Polar-MMV Screening Library” (2021).

The campaign covered roughly 38,000 compounds. About 1,200 (3.2%) showed an effect of 50% or more. The median lay at about -58%. The full list was thinned out, with strong results kept by preference.

For the assay, the system named is Plasmodium falciparum. Nature of the assay: Calibr Malaria Delayed Death Assay SOP. It is filed as functional, organism-based. The conditions noted are these: concentration 4.99e-06 (unit not given; other assays of the set use mol/L). Also on record: scale not given: in the data most compounds retested in dose-response had high values.
As for `Nc1cccnc1N1CCC(O)CC1`, the “Percent Effect” value was -81.29%. Take `CCOC(=O)c1cnn(-c2cc(Oc3ccccc3C)ncn2)c1N`: the “Percent Effect” value is -71.43%. In the case of `CN(Cc1ccccc1)C(=O)CCNS(=O)(=O)c1cccnc1` it was -47.09%; in that of `Cc1ccc(CNc2cc3c(cc2Cl)NC(=O)CO3)cc1C`, -53.48%; in that of `Cc1nccc(NCc2cncc3c2CCN(S(C)(=O)=O)C3)n1.Cl`, -112.1%.

In the case of `CN(C)CCNC(=O)c1ccn(-c2ccc3ccccn23)n1.O=C(O)C(F)(F)F`, the “Percent Effect” value turned out to be 83.48%. In the case of `Cc1oc(-c2nc(C#N)c(NC(C)C)o2)cc1S(=O)(=O)N1CCCC1` it was -121.8%; in that of `NCCn1cc(C(=O)N2CCCCCC2c2cccc(F)c2)nn1` (configuration not stated), -109.1%; in that of `COCCN1CCN(CC(O)c2ccc(C(F)(F)F)cc2)CC1` (configuration not stated), 6.899%. With `CC(C(=O)NC1CC1)S(=O)(=O)Cc1csc(-c2cccs2)n1` (configuration not stated), the “Percent Effect” value is given as -95.03%. In the case of `CC(COc1ccccc1)NCc1cn2ccccc2n1` (configuration not stated) it was -27.04%; in that of `CCC[C@H]1CN(c2nc(CO)cs2)C[C@@H]1NC(=O)C1(COC)CC1`, 71.28%; in that of `O=C(Cc1ccccn1)N1C[C@H]2CN(Cc3ccccn3)C[C@H]2C1`, -76.72%. As for `CN(Cc1ccccc1OC(F)(F)F)C(=O)C1CC1`, the “Percent Effect” value is on record as -112.4%. In the case of `Fc1cnc(N2C[C@H]3CCC[C@@]3(COc3ccccn3)C2)nc1.O=C(O)C(F)(F)F.O=C(O)C(F)(F)F` it was 3.485%. In the case of `Cc1ccsc1CN(CCN(C)C)C(=O)c1ccccc1C#N` it was 59.93%; in that of `COc1cccc(S(=O)(=O)NC(=O)CC2CCCO2)c1` (configuration not stated), -80.63%.

As for `O=C(Cn1ccc2c(Cl)cccc21)N1CCCC1`, the “Percent Effect” value is -3.751%.

Take `O=C(O)C(F)(F)F.c1cncc(N2CCCC3(CCN(CC4CCCO4)CC3)C2)c1` (configuration not stated): the “Percent Effect” value is given as 46.34%. Take `CSc1ccc(-c2nc(CN3CCC(C(N)=O)CC3)c(C)o2)cc1`: the “Percent Effect” value is given as -89.92%. The figure for `Cc1noc(C)c1CN1C[C@@H]2CC(F)(F)C[C@@H]2C1.O=C(O)C(F)(F)F` is -65.49%; for `COc1c(C)cnc(CNC(=O)c2cnc3onc(C)c3c2)c1C` it is -29.67%; for `Cn1ccnc1CCNC(=O)C1CCCN(Cc2cccc(F)c2)C1` (configuration not stated) it is 58.15%.

On to `CC(C)c1nn(C)c(N2CCOCC2)c1CNCc1cscn1`, for which the “Percent Effect” value is on record as -74.61%. In the case of `Cc1csc(CNCC(C)c2nc3ccccc3o2)n1` (configuration not stated) it was -35.1%; in that of `CCN1CCC2(CC1)CC(NC(=O)c1csnn1)c1ccccc1O2.O=C(O)C(F)(F)F` (configuration not stated), -39.08%; in that of `Cc1csc(CNC(=O)NCC(C)Cn2nc(C)cc2C)n1` (configuration not stated), -114.8%. The figure for `Cc1cc(C2CCCN(CC(=O)Nc3nc4c(s3)CCC4)C2)n[nH]1` (configuration not stated) is 86.8%; for `CC(=O)N1CCCN(CCn2nc3ccccn3c2=O)CC1` it is -130.1%. The figure for `c1cncc(N2CCOC3(CCCN(c4nncs4)C3)C2)c1` (configuration not stated) is -13.46%; for `Cn1cnc2c1C(COCC1CC1)CN(c1ncccn1)C2.O=C(O)C(F)(F)F.O=C(O)C(F)(F)F` (configuration not stated) it is -186%. Take `COc1c(C)cnc(CN(C)C(=O)c2ccccc2O)c1C`: the “Percent Effect” value is listed as -65.02%. On to `COc1cccc(CC(=O)N2CC[C@@H]3CN(C)S(=O)(=O)[C@@H]3CC2)c1`, for which the “Percent Effect” value was -25.41%. For `Cc1cc(C)c2nc(CN3CCCC(c4cc[nH]n4)C3)cc(O)c2c1` (configuration not stated), the “Percent Effect” value was 52.56%. In the case of `N#Cc1ccc(CNC2CCN(CCc3ccncc3)CC2)cc1`, the “Percent Effect” value is on record as 54.87%. The figure for `COc1cc(F)ccc1-c1cc(CO)ccn1` is -93.03%. Turning to `Cc1noc(C(C)C)c1C(=O)NCCCOC(C)C`, the “Percent Effect” value is given as -142.4%. The figure for `CN(C)c1ncc2c(n1)CN(C1CCSCC1)C2=O` is -103.3%; for `CC(C)CN1CCCC1c1ccc(C(=O)Nc2cn(C)nn2)s1` (configuration not stated) it is 51.14%; for `Cc1csc(C2(NC(=O)CCNC(=O)C(C)(C)C)CCCC2)n1` it is -41.74%. Take `COc1ccc(OCCN(C)CCCn2cnc3c(N)ncnc32)cc1`: the “Percent Effect” value is -97.62%. In the case of `Cc1cccc(CNC2CCN(CCc3ccncc3)CC2)c1C` it was 75.22%; in that of `CC(NCCN1CCC(N(C)C)CC1)c1ccc(Cl)s1` (configuration not stated), 74.67%. The figure for `COCc1nc(CNC(=O)C(C)n2ccnc2C(C)C)no1` (configuration not stated) is -17.51%.

Regarding `CNC(=O)c1cn(C)c(-c2nc3cc(NC(C)=O)ccc3n2C)c1OC`, the “Percent Effect” value is listed as -25.75%.

As to `CN(CC1(CO)CCCC1)C(=O)c1cc(COc2ccccc2F)[nH]n1`, the “Percent Effect” value is -12.3%. The figure for `CN(C)C(=O)c1nn(C)c2c1CN(Cc1cccs1)C2.O=C(O)C(F)(F)F.O=C(O)C(F)(F)F` is -31.31%; for `CC(C)N1CC[C@H]2[C@H](C[C@@H](Cn3cccn3)N2c2nccs2)C1.O=C(O)C(F)(F)F.O=C(O)C(F)(F)F.O=C(O)C(F)(F)F` it is 65%. With `c1ccc(-c2nc3c(c(NCc4n[nH]c5c4CCC5)n2)CCNC3)cc1`, the “Percent Effect” value came to 89.28%. Take `CC(C)Oc1ccccc1NC(=O)N1CCC(n2cncn2)CC1`: the “Percent Effect” value was -58.88%. In the case of `CC(C)C(NC(=O)NCCNc1ccccn1)c1cccs1` (configuration not stated) it was 11.18%; in that of `CC(CCc1ccccc1)NC(=O)CNCCCN(C)C.O=C(O)C(=O)O` (configuration not stated), -24.06%. The figure for `COCC(=O)N1CCC2(CC1)CN(c1ccccn1)CCO2.O=C(O)C(F)(F)F` is -99.25%; for `O=C(Cn1c(=O)oc2ccccc21)NCC1(O)CCc2ccccc21` (configuration not stated) it is -139.2%. On to `CSCCCN1C[C@H](NC(=O)c2cc(C3CC3)on2)[C@@H](C2CC2)C1`, for which the “Percent Effect” value amounted to 21.88%.

In the case of `CC(C)N(C)C(=O)C1=NOC2(CCN(C(=O)c3ccnnc3)C2)C1` (configuration not stated), the “Percent Effect” value is listed as -187.4%. On to `CC(NCc1ccc(OCC(N)=O)cc1)c1ccc(Cl)cc1.Cl` (configuration not stated), for which the “Percent Effect” value is 12.76%. With `CCn1c(C2CCN(C(=O)c3cc(CC(C)C)no3)CC2)nn(C)c1=O`, the “Percent Effect” value is -42.91%. Regarding `Cc1nnc(NC(=O)CN2CCCC(Cn3cncn3)C2)s1` (configuration not stated), the “Percent Effect” value was -101.2%.

For `O=C(c1ccc(F)c(F)c1)N1CCCC1CN1CCCC1` (configuration not stated), the “Percent Effect” value is listed as -45.59%.

Consider `CC(C)c1cc(C(=O)NC2CCN(CC(N)=O)CC2)nn1C(C)(C)C`, for which the “Percent Effect” value is -153%. In the case of `COc1ccc(N2CCN(C(=O)c3nc(Cl)sc3C(C)C)CC2)cc1` it was -116.1%.
